Compound activity (PubChem BioAssay)
Most compounds without a hit are left out; they make up all but 4% or so of the library.
Mdm2-MdmX inh = human Mdm2/MdmX binding inhibition; actives 3% (n = 330,000); SaOS-2 split-luciferase Mdm2/MdmX complementation, luminescence; inhibition, % at 8 µM;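 active = inhibition of at least 50% at 8 µM in the primary screen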
Gli-Sufu block = blocks Gli-Sufu signaling in a luciferase reporter | inhibition, % at 5 µM | AID 588413 | actives 0.74% (n = 340,000) | Sufu-KO-LIGHT fibroblasts, Gli luciferase reporter luminescence;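 active = inhibition above about 55%, limit read from the data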
697 NFkB inh = inhibitors of the PMA/ionomycin-induced NF-kB reporter in 697 B cells; actives 0.33% (n = 330,000); 697 B-cell NF-kB luciferase reporter, 16 h; inhibition, % at 4 µM; in the data active = inhibition above about 35%
Jurkat NFkB inh = lowers PMA/ionomycin-induced NF-kB signal in Jurkat cells | AID 435003 | PMA/ionomycin-induced NF-kB luciferase reporter, luminescence | inhibition, % at 4 µM | actives 0.53% (n = 330,000); in the data active = inhibition above about 50%
Beta cell apopt = blocks beta cell apoptosis; INS-1E cytokine-induced death, ATP luminescence, 48 h; percent of positive-control rescue, neutral wells zero; actives 0.8% (n = 300,000); protection from apoptosis, % (concentration not given with the values);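 active = Every replicate reaches about 75%, or at least half do and their mean reaches it too, limit read from the data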;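 note: higher means more ATP so stronger rescue from cytokine killing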
Jurkat NFkB conf = lowers PMA/ionomycin-induced NF-kB signal in Jurkat cells. Jurkat NF-kB luciferase, 16 h. actives 27% (n = 2,700). shares compounds with Jurkat NFkB inh. inhibition, % at 4 µM;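 active = inhibition reaching about 45% at 4 µM in either replicate, limit read from the data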
697 NFkB conf = lowers PMA/ionomycin-induced NF-kB signal in 697 B cells; 697 B-cell NF-kB luciferase, 16 h; inhibition, % at 4 µM; shares compounds with 697 NFkB inh; actives 35% (n = 2,000); in the data active = inhibition mostly above about 28%, no sharp cut-off; inactive = mostly below about 22%
Mdm2 MdmX conf = human Mdm2/MdmX binding inhibition, confirmed | inhibition, % at 8 µM | actives 55% (n = 10,000) | shares compounds with Mdm2-MdmX inh | luminescent assay | AID 489028; in the data active = inhibition above about 40%
Full FLuc ctr = full-length luciferase inhibition in Mdm2/MdmX counter-screen; AID 504607; inhibition, % at 8 µM; actives 77% (n = 6,200); SaOS-2 full-length luciferase counterscreen, luminescence; shares compounds with Mdm2-MdmX inh;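 active = mean inhibition at 8 µM reaching about 37%, which flags the compound as non-specific, limit read from the data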;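 note: p53-null SaOS-2 cells with luciferase driven by a doxycycline-inducible promoter; compound on cells about two nights before reading with doxycycline added after day one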
Gli antag conf = confirmation of Gli-SUFU pathway antagonists | AID 602428 | inhibition, % at 5 µM | Sufu-KO-LIGHT cells, Gli luciferase reporter, luminescence | shares compounds with Gli-Sufu block | actives 40% (n = 2,500);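 active = mean inhibition at 5 µM reaching about 45%, limit read from the data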
SufuKO cytotox = cytotoxicity counter-screen for Gli-SUFU antagonists | actives 32% (n = 2,500) | shares compounds with Gli-Sufu block | AID 651994 | cytotoxicity, % at 5 µM | Sufu-KO-LIGHT cells cytotoxicity, ATP luminescence;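 active = mean cytotoxicity at 5 µM above about 25%, limit read from the data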;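 note: cells exposed to compound overnight for roughly 16 to 18 hours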
Wnt3a cs = Wnt3a reporter inhibition counter-screen. shares compounds with Gli-Sufu block. Wnt-LIGHT cells, Wnt3a-driven luciferase reporter, luminescence. inhibition, % at 6.25 µM. actives 20% (n = 2,500);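 active = mean inhibition above about 25%, limit read from the data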
Numbers stand for hits; . = inactive; / = not tested or not shown.

SMILES	Mdm2-MdmX inh	Gli-Sufu block	697 NFkB inh	Jurkat NFkB inh	Beta cell apopt	Jurkat NFkB conf	Gli antag conf	SufuKO cytotox	Wnt3a cs	others
CN(C)C(=O)CSc1nnc2sc3ccccc3n12	.	.	.	.	.	/	/	/	/
Cc1cc(Cl)c2oc(C(=O)N3CCN(c4ccncc4)CC3)c(C)c2c1	90	68	.	61	.	.	.	.	.	Mdm2 MdmX conf=51;Full FLuc ctr=57
Cn1nc(C(C)(C)C)cc1C(=O)NCc1ccc(N2CCCC2=O)cc1	.	81	42	66	116	66	77	36	42	697 NFkB conf=57
Cc1nc2ccccc2c2c1CC(C(C)(Cl)Br)O2 (configuration not stated)	.	55	.	56	.	56	58	.	.
Cc1ccc2[nH]c3c(N4CCOCC4)ncnc3c2c1	.	.	.	.	.	/	/	/	/
COc1ccc(NS(=O)(=O)c2cccc(NC(=O)c3ccc(Cl)nc3)c2)cc1	.	69	64	72	107	67	68	41	.	697 NFkB conf=54
Cc1cccc(Nc2nnc(SCC(=O)NC(=O)CN3CCCC3=O)s2)c1	.	.	.	.	.	/	/	/	/
CCOC(=O)C1CCCN(S(=O)(=O)c2ccc(S(=O)(=O)N(CC)CC)cc2)C1 (configuration not stated)	.	78	43	60	110	62	74	32	.	697 NFkB conf=52
COc1cc(NC(=S)NC(=O)C(C)C)ccc1NC(=O)c1cc2ccccc2o1	.	.	.	.	.	/	/	/	/
CC(=O)OCC(=O)[C@@]1(O)CC[C@H]2[C@@H]3CCC4=CC(=O)C=C[C@]4(C)[C@@]3(F)[C@@H](O)C[C@@]21C	.	.	.	.	.	/	/	/	/
NC(=O)NC(=O)COC(=O)CCCCCNS(=O)(=O)c1ccc2c(c1)OCCO2	.	.	.	.	.	/	/	/	/
COc1ccc(CCNc2ncnc3sccc23)cc1OC	.	75	75	64	111	67	80	43	41	697 NFkB conf=92
CC(C)C(=O)Nc1cccc(COc2ccc(CN(Cc3ccccc3)C(=O)OC(C)(C)C)cc2)c1	/	.	/	/	/	/	/	/	/
CCC(=O)NC(c1cc(Cl)c2ccccc2c1O)C1CC1 (configuration not stated)	.	.	.	.	.	/	/	/	/
CCCCCCCOc1ccc(OC(=O)c2cccnc2)cc1	.	74	.	85	.	53	60	.	.
COc1cc([N+](=O)[O-])ccc1N/C=C/C(=O)c1cccs1	.	.	.	.	.	.	/	/	/	697 NFkB conf=.
COc1ccccc1N1CCN(C(=O)c2cc3c(=O)n4cccc(C)c4nc3s2)CC1	.	.	.	.	.	/	/	/	/
COc1ccc(C(C(=O)NC2CCCCC2)N(C(=O)CCl)c2ccc(Cl)cc2)cc1 (configuration not stated)	100	85	92	76	.	.	.	28	.	697 NFkB conf=19;Mdm2 MdmX conf=99;Full FLuc ctr=49
Cc1c(CCOC(=O)c2ccc(Cl)cc2Cl)sc[n+]1CC(=O)c1ccc(Br)cc1	.	.	.	.	.	/	/	/	/
CCCCCCCOc1ccc(OC(=O)c2ccncc2)cc1	.	74	.	80	/	55	63	.	.
Cc1ccc(NC(=O)CNc2cc(S(=O)(=O)N3CCOCC3)ccc2N2CCOCC2)cc1S(=O)(=O)N(C)C	.	.	.	.	.	/	/	/	/
CC(=O)Nc1ccc(S(=O)(=O)N2c3ccccc3C(C)=CC2(C)C)cc1	74	57	.	62	.	53	52	54	.	Mdm2 MdmX conf=60;Full FLuc ctr=94
Cc1cccc(/C=N/Nc2cc(N3CCOCC3)nc(N3CCOCC3)n2)c1	.	60	58	66	.	.	.	34	.	697 NFkB conf=.
O=C(c1ccc2c(Cl)c3c(nc2c1)CCCC3)N1CCN(c2ccc(F)cc2)CC1	.	.	.	.	.	/	/	/	/
COc1cc(OC)cc(C(=O)N2CCN(C(=O)c3ccc(OC)c(OC)c3)CC2)c1	.	.	.	.	.	/	/	/	/
SMILES	Mdm2-MdmX inh	Gli-Sufu block	697 NFkB inh	Jurkat NFkB inh	Beta cell apopt	Jurkat NFkB conf	Gli antag conf	SufuKO cytotox	Wnt3a cs	others
O=C(Nc1ccc2ccccc2c1)c1ccccc1F	.	.	.	.	/	.	/	/	/	697 NFkB conf=.
Cc1nn(C)c(C)c1CN(Cc1nc(CCC(C)C)no1)C(C)C	.	79	.	53	94	51	73	26	51
COC(=O)C1=C(CN2CCCc3ccccc32)NC(=O)NC1c1ccc(F)cc1 (configuration not stated)	70	82	.	54	.	79	.	.	72	Mdm2 MdmX conf=72;Full FLuc ctr=38
O=C(O)c1cccc(N/N=C/c2ccc(-c3ccccc3)cc2)c1	/	.	/	/	/	/	/	/	/
Nc1ccc(C#Cc2ccccc2)cc1	.	.	.	.	.	/	/	/	/
CC(=O)c1ccc(OCCCC(=O)OCC(=O)N2CCN(S(=O)(=O)c3ccc(C)cc3C)CC2)cc1	/	.	/	/	/	/	/	/	/
O=c1[nH]c(/C=C2\C=Nc3ccccc32)c(O)n1Cc1ccccc1F	.	56	.	84	.	.	65	27	.
CCn1c(/C=C/Nc2ccccc2)[n+](CC)c2ccc(Cl)cc21	.	.	.	58	.	.	.	.	.
Cc1ccc(C(=O)Nc2ncc3c(Cl)cccc3n2)cc1	.	.	.	.	.	/	/	/	/	697 NFkB conf=.
CCC(c1nnnn1Cc1ccc(F)cc1)N(CCCO)Cc1cc2cc3c(cc2[nH]c1=O)OCO3 (configuration not stated)	.	.	.	.	.	/	/	/	/
O=C(Nc1nc2cc3c(cc2s1)OCCO3)C1CCCCC1	.	.	.	.	/	.	/	/	/	697 NFkB conf=.
COc1ccc(CCNc2ncnc3c2oc2ccccc23)cc1OC	.	73	47	62	107	57	75	28	31	697 NFkB conf=54
COC(=O)Cc1ccc(NC(=O)c2ccc(C(C)(C)C)cc2)cc1	66	72	77	64	/	79	77	45	102	697 NFkB conf=74;Mdm2 MdmX conf=55;Full FLuc ctr=.
COc1ccc(CC(=O)NCC2CCCN(Cc3ccccc3Cl)C2)cc1 (configuration not stated)	.	.	.	.	.	/	/	/	/
Nc1nc(CCl)nc(Nc2ccccc2)n1	.	.	.	.	.	/	/	/	/
